Here are results for 7 molecules from PubChem BioAssay (EPA / NIEHS).

Results filed as inconclusive are left out. Some structures have more than one record in an assay (separate samples or runs), and their calls can disagree. The source made the active and inactive calls. Rule for the calls, unless noted: active = hit-call score of the fitted dose curve at least 0.9, where 1 is the maximum; inactive = score below 0.9.

What is called AC50 is the concentration at which the activity in the assay is half-maximal.

Test [1] concerns the target Oxysterols receptor LXR-beta (Homo sapiens) (UniProt P55055). The experiment in a line: ATG_LXRb_TRANS: Attagene TRANS-FACTORIAL HepG2 Assay for human Liver X Receptor beta (LXRb) (AID 2282981; active = hit-call score of the fitted dose curve at least 0.9, where 1 is the maximum). As to conditions: HepG2 Attagene TRANS GAL4-LXRb reporter, mRNA. The essentials:
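In this TRANS format, exogenous chimeric NR-Gal4 protein activity, not endogenous factors, drives reporter expression in transfected human HepG2 cells. Exposure lasted 24 h; reporter mRNA was read by fluorescent capillary electrophoresis.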

Test [2] has as its target Hepatocyte nuclear factor 4-alpha (Homo sapiens) (UniProt P41235). The experiment in a line: ATG_HNF4a_TRANS: Attagene TRANS-FACTORIAL HepG2 Assay for human Hepatocyte Nuclear Factor 4 alpha (HNF4a) (AID 2282982; active = hit-call score of the fitted dose curve at least 0.9, where 1 is the maximum). The conditions noted are these: HepG2 HNF4a transactivation reporter, mRNA readout. The essentials: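 Cells used were human HepG2, transiently carrying GAL4-UAS reporter units read out against exogenous NR-GAL4 chimeras. Reporter transcript levels after 24 h dosing were quantified by fluorescent RT-PCR and capillary electrophoresis.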

A short description of test [3]: ATG_M_32_TRANS: Attagene TRANS-FACTORIAL HepG2 Assay for M32 Transcription Factor (Internal Marker) (AID 2282984; active = hit-call score of the fitted dose curve at least 0.9, where 1 is the maximum). As to conditions: HepG2 Attagene TRANS M32 internal marker reporter. The procedure, abridged: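 Human hepatoma HepG2, transient MRTU transfection, 24 h treatment. RNA → RT-PCR → fluorescent primer extension → HpaI digest (2 h, 37 C) → CE. Positive-direction fit vs DMSO.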

The target in test [4] is Nuclear receptor subfamily 4 group A member 2 (Homo sapiens) (UniProt P43354). The test is described as follows: ATG_NURR1_TRANS: Attagene TRANS-FACTORIAL HepG2 Assay for human Nuclear Receptor Related Protein 1 (NURR1) (AID 2282985; active = hit-call score of the fitted dose curve at least 0.9, where 1 is the maximum). The conditions noted are these: HepG2 Attagene TRANS reporter, mRNA readout. The essentials: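 After 24 h chemical dosing, total RNA from transiently transfected HepG2 cells was reverse-transcribed and reporter cDNA PCR-amplified, FAM-labelled and analysed by capillary electrophoresis. Activity fitted in positive direction, DMSO as negative control.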

Test [5] concerns the target Transcriptional activator Myb (Homo sapiens) (UniProt P10242). The experiment in a line: ATG_Myb_CIS: Attagene CIS-FACTORIAL HepG2 Assay for human Myeloblastosis (Myb) Proto-Oncogene Transcription Factor (AID 2282986). As to conditions: HepG2 Attagene CIS-FACTORIAL Myb reporter transcription; actives raise or lower the signal. The essentials: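 Transiently transfected HepG2 cells carrying a multiplexed cis-promoter reporter set report endogenous Myb activity after 24 h compound exposure. Reporter mRNA is read by RT-PCR with capillary electrophoresis of fluorescent products, fitted bidirectionally against DMSO.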

In test [6] the target is Nuclear respiratory factor 1 (Homo sapiens) (UniProt Q16656). The experiment in a line: ATG_NRF1_CIS: Attagene CIS-FACTORIAL HepG2 Assay for human Nuclear Respiratory Factor 1 (NRF1) Orphan Gene (AID 2282987). The conditions noted are these: HepG2 NRF1 cis-element reporter, Attagene multiplex; actives raise or lower the signal. The procedure, abridged: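 HepG2 cells transiently transfected with multiple cis-regulated reporter units, exposed 24 h. Reporter mRNAs measured by RT-PCR, fluorescent labelling, HpaI digestion and capillary electrophoresis; bidirectional fitting against DMSO.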

A short description of test [7]: ATG_NFI_CIS: Attagene CIS-FACTORIAL HepG2 Assay for human Nuclear Factor I (NFI) (AID 2282989). As to conditions: HepG2 cis-regulatory reporter, NFI response element transcription; actives raise or lower the signal. The essentials:
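Read-out: reporter mRNA via RT-PCR plus capillary electrophoresis with fluorescence detection. Transiently transfected HepG2 (endogenous TF activity on cis promoters), 24 h compound exposure; gain or loss of signal fitted against DMSO.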

The target in test [8] is Myc proto-oncogene protein (Homo sapiens) (UniProt P01106). The experiment in a line: ATG_Myc_CIS: Attagene CIS-FACTORIAL HepG2 Assay for human Myelocytomatosis (Myc) Proto-Oncogene Transcription Factor (AID 2282990). The conditions noted are these: HepG2, Attagene cis-reporter transcription factor activity; actives raise or lower the signal. The essentials:
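Multiplexed cis-reporter transcription in HepG2 cells after 24 h chemical treatment. Reporter mRNA measured by RT-PCR and capillary electrophoresis fluorescence; activity fitted bidirectionally against DMSO control.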

Test [9] is described as follows: ATG_NF_kB_CIS: Attagene CIS-FACTORIAL HepG2 Assay for human Nuclear Factor Kappa B (NF-kB) (AID 2282991). As to conditions: HepG2 Attagene cis-factorial NF-kB reporter mRNA; actives raise or lower the signal. The procedure, abridged: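 HepG2 cells transfected with cis-promoter-driven reporter units, so endogenous transcription factor activity is measured. Reporter mRNA quantified 24 h after dosing by RT-PCR and capillary electrophoresis, with bidirectional fitting against DMSO.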

Test [10] can be described thus: ATG_NRF2_ARE_CIS: Attagene CIS-FACTORIAL HepG2 Assay for human Nuclear Factor Erythroid 2 Related Factor 2 (NFR2) response to Antioxidant Response Elements (ARE) (AID 2282992). As to conditions: HepG2 Attagene ARE/NRF2 reporter, transcription factor activity; actives raise or lower the signal. The essentials:
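Transient MRTU transfection of HepG2; 24 h compound exposure; TriZol RNA, RT with oligo(dT), PCR, 6-FAM primer extension, HpaI cut, CE. Bidirectional fit vs DMSO.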

Test [11] can be described thus: ATG_Oct_MLP_CIS: Attagene CIS-FACTORIAL HepG2 Assay for human Octamer-Binding Transcription Factor (Oct) (AID 2282993). The conditions noted are these: HepG2 Attagene cis-factorial Oct reporter, mRNA; actives raise or lower the signal. The essentials:
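Read-out: reporter mRNA via RT-PCR plus capillary electrophoresis of 6-FAM-labelled fragments. Transiently transfected HepG2, 24 h exposure, endogenous TF activity on cis elements. Gain or loss of signal fitted relative to DMSO.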

Test [12] concerns the target Cellular tumor antigen p53 (Homo sapiens) (UniProt P04637). The experiment in a line: ATG_p53_CIS: Attagene CIS-FACTORIAL HepG2 Assay for human p53 Transcription Factor (AID 2282994). As to conditions: HepG2 p53 cis-element reporter, Attagene mRNA; actives raise or lower the signal. The essentials: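 HepG2, transient MRTU transfection (cis promoter elements, endogenous TFs); 24 h dosing; RNA isolation, RT-PCR, 6-FAM primer extension, HpaI digest, CE fluorescence; bidirectional fit vs DMSO.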

Test [13] concerns the target human Peroxisome Proliferator-activated Receptor alpha (PPARa), PPARA (gene 5465) (UniProt Q07869). The experiment in a line: ATG_PPARa_TRANS: Attagene TRANS-FACTORIAL HepG2 Assay for human Peroxisome Proliferator-activated Receptor alpha (PPARa) (AID 2283001; active = hit-call score of the fitted dose curve at least 0.9, where 1 is the maximum). The essentials:
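Gain-of-signal endpoint: reporter mRNA induction relative to DMSO, detected by fluorescent RT-PCR and capillary electrophoresis. HepG2 cells transiently carried GAL4-UAS-driven reporter units plus NR-Gal4 fusion; exposure lasted 24 h.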

The target in test [14] is human Peroxisome Proliferator-activated Receptor delta (PPARd), PPARD (gene 5467) (UniProt Q03181). The experiment in a line: ATG_PPARd_TRANS: Attagene TRANS-FACTORIAL HepG2 Assay for human Peroxisome Proliferator-activated Receptor delta (PPARd) (AID 2283002; active = hit-call score of the fitted dose curve at least 0.9, where 1 is the maximum). The essentials:
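Multiplexed trans-activation format: HepG2 liver cells expressing exogenous NR-Gal4 chimeras and GAL4-UAS reporters were exposed for 24 h. Reporter mRNA was detected by RT-PCR with capillary electrophoresis fluorescence; activity fitted as gain of signal relative to DMSO.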

Test [15] is described as follows: ATG_M_06_TRANS: Attagene TRANS-FACTORIAL HepG2 Assay for M06 Transcription Factor (Internal Marker) (AID 2282983; active = hit-call score of the fitted dose curve at least 0.9, where 1 is the maximum). As to conditions: HepG2 Attagene TRANS M06 internal marker reporter. The essentials: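 HepG2 cells transiently transfected with multiplexed GAL4-UAS reporter transcription units; after 24 h compound exposure, reporter mRNA measured by RT-PCR, FAM-labelled primer extension, HpaI digestion and capillary electrophoresis. Gain-of-signal fitted versus DMSO baseline; background control readout.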

Test [16] in a line: BSK_3C_TissueFactor: BioMAP Diversity Plus: 3C Assay for Tissue Factor Biomarker Activity (AID 2282997). As to conditions: BioMAP 3C HUVEC, tissue factor biomarker readout; actives raise or lower the signal. The essentials:
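Primary human umbilical vein endothelial cells in the 3C system were exposed to test chemical for 24 h, then Tissue Factor measured by ELISA. Activity was fitted bidirectionally against DMSO as negative control and baseline.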

Test [17] can be described thus: BSK_3C_uPAR: BioMAP Diversity Plus: 3C Assay for Urokinase-type plasminogen activator receptor (uPAR) Biomarker Activity (AID 2282998). The conditions noted are these: BioMAP 3C HUVEC, uPAR biomarker ELISA; actives raise or lower the signal. The procedure, abridged: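 HUVEC primary cells; 24 h post-dose; uPAR by ELISA; gain or loss of signal fitted bidirectionally vs DMSO baseline.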

Test [18] in a line: BSK_3C_VCAM1: BioMAP Diversity Plus: 3C Assay for Vascular cell adhesion molecule 1 (VCAM1) Biomarker Activity (AID 2282999). As to conditions: BioMAP 3C HUVEC, VCAM1 ELISA, cytokine-stimulated; actives raise or lower the signal. The procedure, abridged: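 Human umbilical vein endothelial cells were dosed with compound for 24 h, after which cell-surface VCAM-1 was quantified by ELISA. Bidirectional curve fitting used DMSO as negative control and activity baseline.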
In general terms: An ELISA detects its analyte on a solid surface through an enzyme-linked reagent.

Test [19] is described as follows: BSK_4H_Eotaxin3: BioMAP Diversity Plus: 4H Assay for Eotaxin 3 Biomarker Activity (AID 2283000).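 For outcome: CCL26 protein level quantified by ELISA in parallel with SRB cytotoxicity check.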 The conditions noted are these: primary human endothelial cells (HUVEC); actives raise or lower the signal. The procedure, abridged:
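HUVEC, 24 h post-dose, ELISA for Eotaxin-3/CCL26. Gain or loss of signal fitted bidirectionally vs DMSO baseline.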

Chain of Myc proto-oncogene protein (Homo sapiens) (P01106 whole entry, looked up): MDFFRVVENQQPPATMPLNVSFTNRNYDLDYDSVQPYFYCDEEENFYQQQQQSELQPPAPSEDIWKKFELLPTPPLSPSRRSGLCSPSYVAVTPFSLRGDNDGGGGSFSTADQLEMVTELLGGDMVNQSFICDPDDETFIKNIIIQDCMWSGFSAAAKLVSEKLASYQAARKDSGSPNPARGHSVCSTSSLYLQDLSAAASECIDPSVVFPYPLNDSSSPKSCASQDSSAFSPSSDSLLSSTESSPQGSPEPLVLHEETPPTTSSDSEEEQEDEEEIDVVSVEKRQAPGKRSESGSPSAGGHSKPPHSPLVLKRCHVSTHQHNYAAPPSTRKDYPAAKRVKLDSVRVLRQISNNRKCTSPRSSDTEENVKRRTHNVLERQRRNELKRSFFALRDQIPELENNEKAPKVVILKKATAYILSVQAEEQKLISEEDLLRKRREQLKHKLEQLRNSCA
Chain of Oxysterols receptor LXR-beta (Homo sapiens) (P55055 whole entry, looked up, the tested form may be a part): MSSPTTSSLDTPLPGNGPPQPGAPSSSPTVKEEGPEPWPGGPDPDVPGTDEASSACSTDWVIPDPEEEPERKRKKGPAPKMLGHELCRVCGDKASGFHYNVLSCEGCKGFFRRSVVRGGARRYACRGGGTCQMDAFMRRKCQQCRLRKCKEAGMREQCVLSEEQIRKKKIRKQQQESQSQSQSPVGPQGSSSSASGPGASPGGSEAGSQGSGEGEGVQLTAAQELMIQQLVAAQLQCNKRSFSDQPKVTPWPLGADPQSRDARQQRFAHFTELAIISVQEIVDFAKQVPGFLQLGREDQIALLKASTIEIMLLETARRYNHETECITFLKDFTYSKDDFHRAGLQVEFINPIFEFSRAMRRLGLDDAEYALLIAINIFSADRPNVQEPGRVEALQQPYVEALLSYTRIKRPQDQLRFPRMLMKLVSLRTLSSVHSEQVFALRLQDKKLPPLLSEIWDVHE
Chain of human Peroxisome Proliferator-activated Receptor delta (PPARd), PPARD (gene 5467) (Q03181 whole entry, looked up, the tested form may be a part): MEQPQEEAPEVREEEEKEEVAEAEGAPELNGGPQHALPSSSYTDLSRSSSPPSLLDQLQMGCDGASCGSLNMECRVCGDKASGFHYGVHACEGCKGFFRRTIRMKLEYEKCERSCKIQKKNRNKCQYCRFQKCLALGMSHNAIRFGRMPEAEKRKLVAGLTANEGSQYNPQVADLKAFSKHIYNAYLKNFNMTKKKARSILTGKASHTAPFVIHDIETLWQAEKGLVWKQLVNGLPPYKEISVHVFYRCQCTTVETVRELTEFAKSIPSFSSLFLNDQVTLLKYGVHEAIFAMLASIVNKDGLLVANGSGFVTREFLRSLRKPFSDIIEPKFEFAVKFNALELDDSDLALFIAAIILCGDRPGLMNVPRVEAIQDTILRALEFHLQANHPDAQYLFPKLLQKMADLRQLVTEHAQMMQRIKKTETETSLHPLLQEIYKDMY
Chain of Nuclear respiratory factor 1 (Homo sapiens) (Q16656 whole entry, looked up): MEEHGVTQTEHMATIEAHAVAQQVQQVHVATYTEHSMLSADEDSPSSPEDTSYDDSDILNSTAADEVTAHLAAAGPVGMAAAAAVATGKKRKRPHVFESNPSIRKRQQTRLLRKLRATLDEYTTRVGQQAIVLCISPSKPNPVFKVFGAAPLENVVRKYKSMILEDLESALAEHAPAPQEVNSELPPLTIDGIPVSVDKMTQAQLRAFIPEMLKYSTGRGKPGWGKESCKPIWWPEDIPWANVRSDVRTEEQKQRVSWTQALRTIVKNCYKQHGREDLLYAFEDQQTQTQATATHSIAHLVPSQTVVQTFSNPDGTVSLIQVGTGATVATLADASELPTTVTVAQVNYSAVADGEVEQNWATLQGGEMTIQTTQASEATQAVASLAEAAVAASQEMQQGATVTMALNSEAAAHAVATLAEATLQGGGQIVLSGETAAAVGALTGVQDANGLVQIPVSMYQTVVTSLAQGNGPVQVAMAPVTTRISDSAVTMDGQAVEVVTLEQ
Chain of Hepatocyte nuclear factor 4-alpha (Homo sapiens) (P41235 whole entry, looked up, the tested form may be a part): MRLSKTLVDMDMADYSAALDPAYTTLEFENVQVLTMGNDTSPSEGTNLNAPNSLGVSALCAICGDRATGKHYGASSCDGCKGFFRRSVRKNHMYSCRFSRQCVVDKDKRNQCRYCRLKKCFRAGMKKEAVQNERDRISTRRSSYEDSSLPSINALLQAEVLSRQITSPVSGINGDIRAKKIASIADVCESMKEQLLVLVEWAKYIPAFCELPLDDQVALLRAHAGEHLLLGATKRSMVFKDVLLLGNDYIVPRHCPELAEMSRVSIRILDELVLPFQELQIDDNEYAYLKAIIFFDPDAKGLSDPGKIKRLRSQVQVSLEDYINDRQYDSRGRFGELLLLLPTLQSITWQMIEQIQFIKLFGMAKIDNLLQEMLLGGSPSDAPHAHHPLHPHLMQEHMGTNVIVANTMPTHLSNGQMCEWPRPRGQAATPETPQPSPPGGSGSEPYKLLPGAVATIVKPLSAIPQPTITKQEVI
Chain of human Peroxisome Proliferator-activated Receptor alpha (PPARa), PPARA (gene 5465) (Q07869 whole entry, looked up, the tested form may be a part): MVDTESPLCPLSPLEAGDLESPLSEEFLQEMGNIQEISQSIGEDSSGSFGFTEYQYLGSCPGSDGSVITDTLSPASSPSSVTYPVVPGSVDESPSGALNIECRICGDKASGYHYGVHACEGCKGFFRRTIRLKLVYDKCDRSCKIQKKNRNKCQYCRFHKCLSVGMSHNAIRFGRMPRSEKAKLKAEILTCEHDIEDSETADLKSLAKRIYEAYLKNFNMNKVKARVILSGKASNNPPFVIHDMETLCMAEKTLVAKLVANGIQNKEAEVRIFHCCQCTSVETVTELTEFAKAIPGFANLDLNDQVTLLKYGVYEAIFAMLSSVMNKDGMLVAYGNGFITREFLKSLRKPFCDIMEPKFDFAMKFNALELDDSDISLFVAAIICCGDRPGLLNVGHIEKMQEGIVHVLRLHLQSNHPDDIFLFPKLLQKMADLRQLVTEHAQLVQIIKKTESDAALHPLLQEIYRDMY
Chain of Transcriptional activator Myb (Homo sapiens) (P10242 whole entry, looked up): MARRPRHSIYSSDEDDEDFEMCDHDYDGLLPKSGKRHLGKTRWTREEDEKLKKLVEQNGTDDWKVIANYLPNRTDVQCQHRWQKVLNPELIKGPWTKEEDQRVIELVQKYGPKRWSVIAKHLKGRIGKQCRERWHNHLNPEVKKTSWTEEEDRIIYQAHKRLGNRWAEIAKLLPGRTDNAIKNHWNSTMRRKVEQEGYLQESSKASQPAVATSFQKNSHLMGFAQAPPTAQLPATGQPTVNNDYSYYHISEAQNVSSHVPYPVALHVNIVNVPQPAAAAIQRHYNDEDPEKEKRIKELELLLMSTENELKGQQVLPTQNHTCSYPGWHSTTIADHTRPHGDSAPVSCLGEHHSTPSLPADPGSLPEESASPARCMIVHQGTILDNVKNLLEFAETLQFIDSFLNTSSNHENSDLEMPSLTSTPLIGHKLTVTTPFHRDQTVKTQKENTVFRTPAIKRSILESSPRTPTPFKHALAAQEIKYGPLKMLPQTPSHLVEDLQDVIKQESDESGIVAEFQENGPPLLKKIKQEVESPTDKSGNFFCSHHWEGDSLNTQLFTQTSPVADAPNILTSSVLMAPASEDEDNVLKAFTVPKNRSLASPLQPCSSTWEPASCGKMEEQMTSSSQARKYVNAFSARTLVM
Chain of Nuclear receptor subfamily 4 group A member 2 (Homo sapiens) (P43354 whole entry, looked up): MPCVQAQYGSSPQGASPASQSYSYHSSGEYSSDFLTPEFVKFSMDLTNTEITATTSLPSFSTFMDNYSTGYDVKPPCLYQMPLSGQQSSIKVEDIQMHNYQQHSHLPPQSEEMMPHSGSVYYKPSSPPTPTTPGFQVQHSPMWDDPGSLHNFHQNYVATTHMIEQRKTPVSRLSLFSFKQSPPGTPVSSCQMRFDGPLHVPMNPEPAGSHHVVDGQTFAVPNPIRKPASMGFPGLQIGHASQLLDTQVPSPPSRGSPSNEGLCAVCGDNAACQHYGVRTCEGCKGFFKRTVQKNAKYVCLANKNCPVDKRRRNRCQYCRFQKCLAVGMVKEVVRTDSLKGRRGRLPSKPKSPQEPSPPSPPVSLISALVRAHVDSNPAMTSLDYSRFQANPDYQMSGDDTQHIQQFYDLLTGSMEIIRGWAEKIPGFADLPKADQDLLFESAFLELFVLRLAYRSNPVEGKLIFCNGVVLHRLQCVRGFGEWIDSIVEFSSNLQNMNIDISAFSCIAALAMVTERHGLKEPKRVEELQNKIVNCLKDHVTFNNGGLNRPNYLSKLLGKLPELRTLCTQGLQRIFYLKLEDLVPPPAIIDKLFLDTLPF
Chain of Cellular tumor antigen p53 (Homo sapiens) (P04637 whole entry, looked up): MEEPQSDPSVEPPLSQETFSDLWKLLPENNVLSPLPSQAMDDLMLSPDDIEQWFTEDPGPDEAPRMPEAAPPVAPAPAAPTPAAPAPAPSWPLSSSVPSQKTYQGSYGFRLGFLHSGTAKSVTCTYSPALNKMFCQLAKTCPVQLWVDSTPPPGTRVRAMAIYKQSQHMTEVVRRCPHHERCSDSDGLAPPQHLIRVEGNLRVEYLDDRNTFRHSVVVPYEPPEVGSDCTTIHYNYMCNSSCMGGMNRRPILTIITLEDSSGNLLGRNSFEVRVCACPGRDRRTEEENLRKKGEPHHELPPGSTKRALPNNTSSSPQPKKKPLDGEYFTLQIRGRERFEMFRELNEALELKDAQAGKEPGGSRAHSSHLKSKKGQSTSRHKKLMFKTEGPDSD

In the case of `CC(C)C=O`, the call in [1], in test [2], in [3], in test [4], in test [5] and in test [6] was inactive. Besides, the molecule was classed as inactive in test [7], in test [8], in test [9], in test [10], in test [11] and in test [12]. For the same molecule, the molecule was called inactive in test [13] and in [14]. For the same molecule, the AC50 in test [10] is 64.6 µM (active).
With `O=S(=O)(O)c1ccccc1`, the result in test [1], in test [2], in test [15], in test [3], in test [5] and in test [6] was inactive. The molecule was classed as inactive in test [8], in test [9], in test [10] and in [13].
On to `O=C1OC2(c3ccccc31)c1cc(I)c(O)c(I)c1Oc1c2cc(I)c(O)c1I`, for which the call in test [1], in test [2], in [15], in [3], in [4] and in test [5] was inactive. The outcome in test [6], in test [7], in test [8], in test [10], in [12] and in test [13] was inactive. Further, the molecule was called inactive in test [14]. The concentration at half-maximal activity (AC50) in [4] was 25.4 µM (active); in test [16], 12 µM (active); in test [17], 5.04 µM (active); in test [18], 12 µM (active); in test [19], 8.42 µM (active).
In the case of `COc1cc(OC)nc(NC(=O)NS(=O)(=O)Nc2ccccc2C(=O)N(C)C)n1`, the call in [1], in [2], in [15], in [4], in [5] and in test [6] was inactive. Also, the result in [7], in [8], in test [9], in test [10], in test [12] and in test [16] was inactive. In addition, the result in test [17], in test [18], in [19] and in test [13] was inactive.
Consider `CCOC=C(C(=O)OCC)C(=O)OCC`, for which the result in test [1], in test [2], in test [15], in test [3], in test [4] and in test [5] was inactive. In addition, the outcome in test [6], in [7], in test [8], in test [9], in test [10] and in [12] was inactive. Moreover, the molecule was called inactive in test [13] and in [14].
For the molecule `OCCN1CN(CCO)CN(CCO)C1`, the outcome in [1], in [2], in [3], in test [5], in test [6] and in test [8] was inactive. The outcome in [9], in test [12], in [13] and in test [14] was inactive. The AC50 in test [7] is 144 µM (active); in [10], 56.5 µM (active); in test [11], 160 µM (active); in test [16] it was 20 µM (active); in [17], 32.6 µM (active); in [18], 32.8 µM (active). Further, the AC50 in test [19] was 30.2 µM (active).
Take `CCCCN(C)C`: the molecule was called inactive in [1], in [2], in test [15], in test [4], in test [5] and in [6]. For the same molecule, the outcome in [8], in test [9], in [10], in test [11], in test [12] and in test [13] was inactive. The call in test [14] was inactive.
